# A structure can be active in one record and inactive in another. The source made the active and inactive calls. Rule for the calls: active = hit-call score of the fitted dose curve at least 0.9, where 1 is the maximum; inactive = score below 0.9.
# Columns and labels:
# [1] = read-out: Interleukin-1 alpha (IL1a), IL1A (gene 3552); experiment: BSK_KF3CT_IL1a: BioMAP Diversity Plus: KF3CT Assay for Interleukin-1 alpha (IL1a) Biomarker Activity (AID 2283070); settings: primary human keratinocytes with fibroblasts; actives raise or lower the signal
# Outline: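 Readout is IL-1a level by ELISA, compared bidirectionally with DMSO as baseline. Cells: human keratinocytes co-cultured with foreskin fibroblasts, harvested 24 h post-dose.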
# [2] = read-out: TIMP metallopeptidase inhibitor 2 (TIMP2), TIMP2 (gene 7077); experiment: BSK_KF3CT_TIMP2: BioMAP Diversity Plus: KF3CT Assay for TIMP metallopeptidase inhibitor 2 (TIMP2) Biomarker Activity (AID 2283071); settings: primary human keratinocytes with fibroblasts; actives raise or lower the signal
# Outline: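 Chemicals were dosed onto human skin primary co-cultures of keratinocytes and foreskin fibroblasts, and TIMP-2 was measured by ELISA after 24 hours. Activity in either direction was fitted relative to DMSO.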
# [3] = read-out: Transforming growth factor beta 1 (TGFb1), TGFB1 (gene 7040); experiment: BSK_KF3CT_TGFb1: BioMAP Diversity Plus: KF3CT Assay for Transforming growth factor beta 1 (TGFb1) Biomarker Activity (AID 2283072); settings: primary human keratinocytes with fibroblasts; actives raise or lower the signal
# Outline: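 KF3CT co-culture (keratinocytes + fibroblasts), 24 h exposure → TGF-b1 ELISA → bidirectional fit, DMSO = baseline. Parallel SRB total-protein staining (0.1% SRB, 10% TCA fixation, 560 nm) for cytotoxicity.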
# [4] = read-out: C-C motif chemokine 2 (Homo sapiens) (UniProt P13500); experiment: BSK_KF3CT_MCP1: BioMAP Diversity Plus: KF3CT Assay for Monocyte Chemoattractant Protein 1 (MCP1/CCL2) Biomarker Activity (AID 2283073); settings: primary human keratinocytes with fibroblasts; actives raise or lower the signal
# Outline: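 Keratinocytes and foreskin fibroblasts were co-cultured, dosed with chemical, and sampled 24 h later. MCP-1 was quantified by ELISA, and the endpoint was analyzed with bidirectional fitting using DMSO as negative control.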
# [5] = read-out: Matrix Metallopeptidase 9 (MMP9), MMP9 (gene 4318); experiment: BSK_KF3CT_MMP9: BioMAP Diversity Plus: KF3CT Assay for Matrix Metallopeptidase 9 (MMP9) Biomarker Activity (AID 2283074); settings: primary human keratinocytes with fibroblasts; actives raise or lower the signal;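 for AC50: MMP9 protein level quantified by ELISA in the co-culture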
# Outline: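 Values come from bidirectional fitting relative to DMSO of MMP-9 levels, which were measured by ELISA. Measurements were taken 24 h after chemical dosing of a keratinocyte and foreskin fibroblast co-culture.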
# [6] = read-out: urokinase plasminogen activator (uPA), PLAU (gene 5328); experiment: BSK_KF3CT_uPA: BioMAP Diversity Plus: KF3CT Assay for urokinase plasminogen activator (uPA) Biomarker Activity (AID 2283075); settings: primary human keratinocytes with fibroblasts; actives raise or lower the signal
# Outline: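 Values derive from bidirectional fitting against DMSO controls. Keratinocyte/foreskin fibroblast co-cultures received chemical; 24 h later uPA was detected by ELISA, with SRB total-protein staining in parallel wells for overt cytotoxicity.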
# [7] = read-out: CD40, CD40 (gene 958); experiment: BSK_LPS_CD40: BioMAP Diversity Plus: LPS Assay for CD40 Biomarker Activity (AID 2283076); settings: primary human HUVEC with PBMC; actives raise or lower the signal
# Outline: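 CD40 signal, measured by ELISA, is fitted in both directions relative to DMSO vehicle. The system is an LPS-driven human vascular primary co-culture of endothelial cells and PBMC, sampled 24 h after compound addition.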
# [8] = read-out: E-selectin (Homo sapiens) (UniProt P16581); experiment: BSK_LPS_Eselectin: BioMAP Diversity Plus: LPS Assay for Eselectin Biomarker Activity (AID 2283077); settings: primary human HUVEC with PBMC; actives raise or lower the signal
# Outline: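 Signal of E-selectin, detected by ELISA, served as the endpoint; cells were umbilical vein endothelium with PBMC, read 24 h after treatment. DMSO defined baseline, and both increases and decreases were fitted.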
# [9] = read-out: Interleukin-8 (IL8), CXCL8 (gene 3576); experiment: BSK_LPS_IL8: BioMAP Diversity Plus: LPS Assay for Interleukin-8 (IL8) Biomarker Activity (AID 2283078); settings: primary human HUVEC with PBMC; actives raise or lower the signal
# Outline: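 Endothelial cells and PBMC from human donors are co-cultured, treated with chemicals and LPS, then assayed for IL-8 by ELISA after 24 h. Parallel SRB staining (0.1% SRB after 10% TCA fixation, 560 nm) flags cytotoxicity.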
# [10] = read-out: Interleukin-1 alpha (IL1a), IL1A (gene 3552); experiment: BSK_LPS_IL1a: BioMAP Diversity Plus: LPS Assay for Interleukin-1 alpha (IL1a) Biomarker Activity (AID 2283080); settings: primary human HUVEC with PBMC; actives raise or lower the signal
# Outline: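 Measured: IL-1 alpha via ELISA at 24 h in LPS-activated human umbilical vein endothelium–PBMC co-culture. Baseline: DMSO, bidirectional fitting.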
# [11] = read-out: Monocyte Chemoattractant Protein-1 (MCP1), CCL2 (gene 6347); experiment: BSK_LPS_MCP1: BioMAP Diversity Plus: LPS Assay for Monocyte Chemoattractant Protein-1 (MCP1) Biomarker Activity (AID 2283081); settings: primary human HUVEC with PBMC; actives raise or lower the signal;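 for AC50: secreted MCP-1 protein quantified by ELISA in culture supernatant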
# Outline: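 LPS-stimulated HUVEC/PBMC co-culture; chemical, 24 h; MCP-1 by ELISA; bidirectional fit vs DMSO; cytotoxicity via SRB (0.1% stain, 10% TCA fix, 560 nm) in parallel wells.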
# [12] = BSK_LPS_PGE2: BioMAP Diversity Plus: LPS Assay for Prostaglandin E2 (PGE2) Biomarker Activity (AID 2283082); settings: primary human HUVEC with PBMC; actives raise or lower the signal;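 for AC50: secreted prostaglandin E2 measured by ELISA in LPS-stimulated co-culture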
# Outline: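 Compounds were added to the LPS co-culture of endothelium and PBMC, and PGE2 was measured by ELISA after 24 h. Responses in either direction were fitted with DMSO as baseline.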
# [13] = read-out: Macrophage colony-stimulating factor (MCSF), CSF1 (gene 1435); experiment: BSK_LPS_MCSF: BioMAP Diversity Plus: LPS Assay for Macrophage colony-stimulating factor (MCSF) Biomarker Activity (AID 2283083); settings: primary human HUVEC with PBMC; actives raise or lower the signal
# Outline: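 Compound is added to a human vascular primary co-culture of umbilical vein endothelium and blood mononuclear cells. After 24 h, M-CSF is quantified by ELISA. Signal changes are fitted in both directions against DMSO.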
# [14] = read-out: Tissue Factor, F3 (gene 2152); experiment: BSK_LPS_TissueFactor: BioMAP Diversity Plus: LPS Assay for Tissue Factor Biomarker Activity (AID 2283084); settings: primary human HUVEC with PBMC; actives raise or lower the signal
# Outline: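 In this co-culture system of umbilical vein endothelium with PBMC, stimulated with LPS, cell-surface CD142 is detected by ELISA at 24 h. Endpoint values derive from bidirectional fitting, DMSO serving as baseline.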
# [15] = read-out: Tumor necrosis factor (Homo sapiens) (UniProt P01375); experiment: BSK_LPS_TNFa: BioMAP Diversity Plus: LPS Assay for Tumour Necrosis Factor alpha (TNFa) Biomarker Activity (AID 2283085); settings: primary human HUVEC with PBMC; actives raise or lower the signal;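 for AC50: TNFa protein level quantified by ELISA in the co-culture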
# Outline: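 Cells (umbilical vein endothelium plus peripheral blood mononuclear cells) were dosed with chemical, incubated 24 h, then TNFa was quantified by ELISA; values derive from bidirectional fitting with DMSO as baseline.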
# [16] = read-out: Vascular cell adhesion molecule 1 (VCAM1), VCAM1 (gene 7412); experiment: BSK_LPS_VCAM1: BioMAP Diversity Plus: LPS Assay for Vascular cell adhesion molecule 1 (VCAM1) Biomarker Activity (AID 2283086); settings: primary human HUVEC with PBMC; actives raise or lower the signal
# Outline: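 Cells are dosed in an LPS-stimulated endothelial/mononuclear co-culture and, after 24 h, VCAM-1 is quantified by ELISA. Activity in either direction is fitted relative to the DMSO negative control.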
# [17] = read-out: CD38, CD38 (gene 952); experiment: BSK_SAg_CD38: BioMAP Diversity Plus: SAg Assay for CD38 Biomarker Activity (AID 2283087); settings: primary human HUVEC with PBMC; actives raise or lower the signal
# Outline: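 CD38 quantified by ELISA (fluorescence) in a superantigen-activated endothelial cell–PBMC co-culture at 24 h post-dose. Activity fitted in both directions relative to DMSO; parallel SRB and Alamar Blue cytotoxicity read-outs.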
# [18] = read-out: CD40, CD40 (gene 958); experiment: BSK_SAg_CD40: BioMAP Diversity Plus: SAg Assay for CD40 Biomarker Activity (AID 2283088); settings: primary human HUVEC with PBMC; actives raise or lower the signal
# Outline: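 Fluorescence ELISA read-out of CD40 from umbilical vein endothelium plus peripheral blood mononuclear cells, sampled 24 h after dosing. Values come from bidirectional curve fitting with DMSO as baseline.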
# [19] = read-out: CD69, CD69 (gene 969); experiment: BSK_SAg_CD69: BioMAP Diversity Plus: SAg Assay for CD69 Biomarker Activity (AID 2283089); settings: primary human HUVEC with PBMC; actives raise or lower the signal
# Outline: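 Values derive from bidirectional fitting relative to DMSO vehicle. Cells: umbilical vein endothelium plus peripheral blood mononuclear cells, treated 24 h before fluorescent ELISA for CD69.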
# [20] = BSK_LPS_SRB: Viability Assessment in the BioMAP Diversity Plus: LPS Assay (AID 2283079); settings: primary human HUVEC with PBMC;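 note: total protein by sulforhodamine B absorbance as a cytotoxicity measure; measured one day after compound addition; fitted in both directions against DMSO so loss or gain of signal counts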
# Outline: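 Overt cytotoxicity was gauged by sulforhodamine B total-protein staining in a primary human vascular endothelial and mononuclear cell co-culture 24 h post-dosing. Activity was fitted in both directions relative to DMSO.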
# Sequence of E-selectin (Homo sapiens) (P16581 whole entry, looked up): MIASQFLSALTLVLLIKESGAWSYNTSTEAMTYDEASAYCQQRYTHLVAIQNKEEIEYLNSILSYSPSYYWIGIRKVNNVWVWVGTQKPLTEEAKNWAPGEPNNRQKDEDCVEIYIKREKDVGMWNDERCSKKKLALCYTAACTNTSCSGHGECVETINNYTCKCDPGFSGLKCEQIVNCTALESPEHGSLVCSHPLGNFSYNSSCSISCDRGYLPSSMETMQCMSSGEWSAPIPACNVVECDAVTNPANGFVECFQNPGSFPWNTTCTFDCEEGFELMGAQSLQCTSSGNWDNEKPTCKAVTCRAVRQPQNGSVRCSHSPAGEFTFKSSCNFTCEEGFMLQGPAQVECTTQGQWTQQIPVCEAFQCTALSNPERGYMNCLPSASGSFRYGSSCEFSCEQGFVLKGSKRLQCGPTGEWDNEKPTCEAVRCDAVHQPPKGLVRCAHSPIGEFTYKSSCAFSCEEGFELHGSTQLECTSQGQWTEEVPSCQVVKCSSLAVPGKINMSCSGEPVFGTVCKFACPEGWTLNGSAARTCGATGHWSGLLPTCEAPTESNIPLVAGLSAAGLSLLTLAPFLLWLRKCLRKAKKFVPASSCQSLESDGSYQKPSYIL
# Sequence of Tumor necrosis factor (Homo sapiens) (P01375 whole entry, looked up): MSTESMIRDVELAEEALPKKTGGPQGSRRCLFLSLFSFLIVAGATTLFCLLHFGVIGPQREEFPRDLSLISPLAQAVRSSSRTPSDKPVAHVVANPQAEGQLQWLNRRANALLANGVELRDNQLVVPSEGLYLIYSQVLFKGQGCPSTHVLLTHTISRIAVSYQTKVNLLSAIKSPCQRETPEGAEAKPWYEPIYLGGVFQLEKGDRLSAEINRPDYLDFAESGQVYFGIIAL
compound,measurement,setting,value
Cn1c(=O)c2[nH]cnc2n(C)c1=O,outcome,[1],inactive
same,outcome,[2],inactive
same,outcome,[3],inactive
same,outcome,[4],inactive
same,outcome,[5],inactive
same,outcome,[6],inactive
same,outcome,[7],inactive
same,outcome,[8],inactive
same,outcome,[9],inactive
same,outcome,[10],inactive
same,outcome,[11],inactive
same,outcome,[12],inactive
same,outcome,[13],inactive
same,outcome,[14],inactive
same,outcome,[15],inactive
same,outcome,[16],inactive
same,outcome,[17],inactive
same,outcome,[18],inactive
same,outcome,[19],inactive
CC1(C)C(=O)N(Cl)C(=O)N1Cl,outcome,[1],inactive
same,outcome,[2],inactive
same,outcome,[3],inactive
same,outcome,[4],inactive
same,outcome,[5],inactive
same,outcome,[6],inactive
same,outcome,[7],inactive
same,outcome,[8],inactive
same,outcome,[9],inactive
same,outcome,[20],inactive
same,outcome,[10],inactive
same,outcome,[11],inactive
same,outcome,[12],inactive
same,outcome,[13],inactive
same,outcome,[14],inactive
same,outcome,[15],inactive
same,outcome,[16],inactive
same,outcome,[17],inactive
same,outcome,[18],inactive
same,outcome,[19],inactive
OCCC(F)(F)C(F)(F)C(F)(F)C(F)(F)F,AC50,[1],8.32 µM (active)
same,outcome,[1],inactive
same,outcome,[2],inactive
same,outcome,[4],inactive
same,outcome,[5],inactive
same,outcome,[8],inactive
same,outcome,[9],inactive
same,outcome,[20],inactive
same,outcome,[10],inactive
same,outcome,[11],inactive
same,outcome,[12],inactive
same,outcome,[13],inactive
same,outcome,[14],inactive
same,outcome,[15],inactive
same,outcome,[16],inactive
same,outcome,[18],inactive
same,outcome,[19],inactive
C=CCc1cc(S(=O)(=O)c2ccc(O)c(CC=C)c2)ccc1O,AC50,[1],30 µM (active)
same,AC50,[2],17.3 µM (active)
same,outcome,[3],inactive
same,AC50,[4],24.4 µM (active)
same,AC50,[5],10.3 µM (active)
same,AC50,[6],30.4 µM (active)
same,AC50,[7],11.7 µM (active)
same,AC50,[8],29.2 µM (active)
same,AC50,[9],16.2 µM (active)
same,AC50,[20],14.7 µM (active)
same,AC50,[10],30.6 µM (active)
same,AC50,[11],15.8 µM (active)
same,AC50,[12],32.3 µM (active)
same,AC50,[13],28.6 µM (active)
same,AC50,[14],32.7 µM (active)
same,AC50,[15],29.8 µM (active)
same,AC50,[16],30 µM (active)
same,AC50,[17],14.5 µM (active)
same,AC50,[18],11.6 µM (active)
O=S1(=O)CCCO1,outcome,[1],inactive
same,outcome,[2],inactive
same,outcome,[3],inactive
same,outcome,[4],inactive
same,outcome,[5],inactive
same,outcome,[6],inactive
same,outcome,[7],inactive
same,outcome,[8],inactive
same,outcome,[9],inactive
same,outcome,[10],inactive
same,outcome,[11],inactive
same,outcome,[12],inactive
same,outcome,[13],inactive
same,outcome,[14],inactive
same,outcome,[15],inactive
same,outcome,[16],inactive
same,outcome,[17],inactive
same,outcome,[18],inactive
c1ccc2c(c1)-c1cccc3c1c-2cc1ccccc13,outcome,[1],inactive
same,outcome,[2],inactive
same,outcome,[3],inactive
same,outcome,[4],inactive
same,outcome,[5],inactive
same,outcome,[6],inactive
same,outcome,[7],inactive
same,outcome,[8],inactive
same,outcome,[9],inactive
same,outcome,[20],inactive
same,outcome,[10],inactive
same,outcome,[11],inactive
same,outcome,[12],inactive
same,outcome,[13],inactive
same,AC50,[14],0.552 µM (active)
same,outcome,[15],inactive
same,outcome,[16],inactive
same,outcome,[17],inactive
same,outcome,[18],inactive
